This is one part of the list. No count for the full screen is at hand.
Molecular target: furin, P09958
Assay: furin cleavage Z-score vs untreated control; higher = more cleavage, active = 3.5 or more, inactive = 1 or less, 8 variable residues between constant flanks
Summary of the method: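 Cleavage by purified furin was measured on 8-mer peptides fused to a cDNA oligonucleotide and held on magnetic beads by their N-terminus. Reactions (0.01 ml, 1:10 enzyme:substrate) ran 7.5, 15 or 30 min in 50 mM HEPES pH 7.5 with CaCl2 and NaCl. Released DNA was adapter-tagged by PCR and sequenced, with read counts giving abundance. Log counts versus furin-free reactions were lowess-adjusted and scaled by median absolute deviation to give the cleavage Z-score.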

Sequence of furin, P09958 (P09958 whole entry): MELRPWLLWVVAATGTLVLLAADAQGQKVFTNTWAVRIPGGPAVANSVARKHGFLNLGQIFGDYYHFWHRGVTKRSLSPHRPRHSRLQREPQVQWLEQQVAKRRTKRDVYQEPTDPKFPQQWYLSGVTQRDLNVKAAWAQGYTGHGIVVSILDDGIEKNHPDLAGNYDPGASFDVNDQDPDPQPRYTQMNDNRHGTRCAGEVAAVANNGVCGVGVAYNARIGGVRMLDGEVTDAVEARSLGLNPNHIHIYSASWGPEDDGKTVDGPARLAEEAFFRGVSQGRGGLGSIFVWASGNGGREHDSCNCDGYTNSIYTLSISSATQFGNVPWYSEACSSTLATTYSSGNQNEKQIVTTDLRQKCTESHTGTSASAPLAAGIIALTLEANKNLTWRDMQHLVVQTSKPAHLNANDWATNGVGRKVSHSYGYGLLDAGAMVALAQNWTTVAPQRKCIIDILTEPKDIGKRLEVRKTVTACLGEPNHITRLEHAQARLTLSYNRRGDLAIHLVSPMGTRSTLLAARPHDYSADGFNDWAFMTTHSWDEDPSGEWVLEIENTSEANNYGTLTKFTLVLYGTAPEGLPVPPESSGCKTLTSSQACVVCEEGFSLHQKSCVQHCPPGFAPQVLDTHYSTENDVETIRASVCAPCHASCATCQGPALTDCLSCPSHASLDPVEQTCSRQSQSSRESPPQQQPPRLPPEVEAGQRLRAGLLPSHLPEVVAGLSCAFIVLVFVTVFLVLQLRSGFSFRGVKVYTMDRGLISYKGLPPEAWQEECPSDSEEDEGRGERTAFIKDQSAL

Sequence	furin cleavage Z-score (7.5 min)	furin cleavage Z-score (15 min)	furin cleavage Z-score (30 min)
CADQMEECSQAGNASASA [HC1822]	-1.95 (inactive)	0.171 (inactive)	0.415 (inactive)
CAVQCCSMSYAGNASASA [HC2022]	-0.966 (inactive)	0.322 (inactive)	0.723 (inactive)
CADLCGSVFLAGNASASA [HC300]	-2.25 (inactive)	-0.764 (inactive)	-0.906 (inactive)
CASDGSWSTVAGNASASA [HC1361]	1.87	1.47	0.994 (inactive)
CARAKRQKDFAGNASASA [FS-2885]	3.42	4.84 (active)	4.86 (active)
CARWKRGLDWAGNASASA [FS-3214]	7.21 (active)	8.26 (active)	10.3 (active)
CARWKRPIDLAGNASASA [FS-3131]	-0.222 (inactive)	0.7 (inactive)	0.99 (inactive)
CARWKRNLDFAGNASASA [FS-2199]	6.47 (active)	7.97 (active)	10.7 (active)
CARWKRPAFTAGNASASA [FS-1806]	-0.259 (inactive)	0.293 (inactive)	-0.665 (inactive)
CALHTPGCVPAGNASASA [HC271]	-1.15 (inactive)	-0.17 (inactive)	0.0406 (inactive)
CAWIWFCLLLAGNASASA [HC1656]	-0.725 (inactive)	-0.337 (inactive)	-0.583 (inactive)
CAMRAFQRRMAGNASASA [FS-276]	-1.44 (inactive)	-1.21 (inactive)	-0.935 (inactive)
CAMRLRIRRMAGNASASA [FS-1601]	10.1 (active)	8.78 (active)	9.1 (active)
CATQRRGRTGAGNASASA [HC903]	-0.796 (inactive)	-0.169 (inactive)	-0.351 (inactive)
CASQSRIRRMAGNASASA [FS-504]	9.85 (active)	9.09 (active)	8.46 (active)
CATQSRIRRMAGNASASA [FS-511]	5.23 (active)	7.4 (active)	6.25 (active)

Sequence	furin cleavage Z-score (7.5 min)	furin cleavage Z-score (15 min)	furin cleavage Z-score (30 min)
CAKWSRHRRMAGNASASA [FS-175]	11.5 (active)	12.9 (active)	11.2 (active)
CACWPRHRRVAGNASASA [FS-1314]	0.553 (inactive)	1.38	2.27
CANIEEVALSAGNASASA [HC841]	0.342 (inactive)	0.83 (inactive)	-1.19 (inactive)
CAIKKRRRRRAGNASASA [FS-33]	7.42 (active)	7.44 (active)	6.1 (active)
CAIKKRFQTTAGNASASA [FS-1881]	-0.863 (inactive)	-1.06 (inactive)	-0.368 (inactive)
CAFYLRRRRRAGNASASA [FS-527]	2.84	3.02	3.78 (active)
CASMVGNWAKAGNASASA [HC342]	1.34	0.0553 (inactive)	0.702 (inactive)
CASKPCSAHLAGNASASA [HC2494]	1.46	0.933 (inactive)	0.45 (inactive)
CAARARLGRQAGNASASA [FS-400]	5.77 (active)	6.39 (active)	5.75 (active)
CAACPRRARGAGNASASA [FS-1297]	-0.34 (inactive)	-0.615 (inactive)	-0.259 (inactive)
CATRARLSRPAGNASASA [FS-1098]	-0.0765 (inactive)	-0.0832 (inactive)	-0.467 (inactive)
CAARGRGGRDAGNASASA [FS-978]	0.0621 (inactive)	-0.261 (inactive)	-0.608 (inactive)
CASQARLGRIAGNASASA [FS-301]	-1.06 (inactive)	-0.739 (inactive)	-0.311 (inactive)
CAARARLPRDAGNASASA [FS-1185]	9.09 (active)	9.62 (active)	6.75 (active)
CAARPRRARQAGNASASA [FS-1585]	9.65 (active)	12 (active)	7.48 (active)

— the supplement of paper PMC3545927
